# From article PMC5540273 (PLoS ONE, 2017)
# Key:
# MINK = system: T1, MINK
# T1 construct: gene MINK1
# MLK1 = system: T2, MLK1
# T2 construct: gene MAP3K9
# 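Also: kd values determined as follow-up on hits from a single-replicate KINOMEscan panel screen.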
structure (smiles),measurement,setting,value
Cc1ccc(-c2cc(-c3c[nH]nc3-c3ccccn3)ccn2)cc1 [GW684088],Kd,MINK,61 nM
Cc1ccc(NC(=O)Nc2cc(C(C)(C)C)nn2-c2ccccc2)cc1 [GSK1014915],Kd,MKNK2,370 nM
NC(=O)c1nnc2ccccc2c1N,Kd,MLK1,> 10000 nM
